PubChem BioAssay (NCATS)
Calls of active or inactive are those of the source. Calls come from the whole dose curve; as a rule, active = well fitted curve in the direction sought with a large enough effect; inconclusive = small, poorly fitted or top-dose-only effect, or another doubt; inactive = no such curve, though single readings can be large or run the other way.

Assay: HepG2 viability counterscreen (readout 2: ATP content) against the NCATS DSHEA and TCM libraries (AID 1794840);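 note: HepG2 cells exposed to substances for about 24 h; 0% is about no effect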
Settings: ATP content luminescence; series mostly up to 27.3 µM; activity change, negative = cytotoxic: at the top concentration
Excerpt: Assay Development and Screening Technology Laboratory (ADST)
National Center for Advancing Translational Sciences (NCATS), Rockville, MD
National Institute of Health (NIH), Bethesda, Maryland
Dietary Supplements and Natural Products have minor oversight of their safety and efficacy. We assembled a collection of Dietary Supplements and Natural Products (DSNP) as well as Traditional Chinese Medicinal (TCM) Plant extracts, which were screened against an in vitro panel of assays, including a liver cytochrome p450 enzyme panel, CAR/PXR signaling pathways, and P-gp transporter assays, to assess their activity. This pipeline facilitated the interrogation of Natural Product-Drug Interaction (NaPDI) through prominent metabolizing pathways. In addition, we compared the activity profiles of the DSNP/TCM substances with those of an approved drug collection. Many of the approved drugs have well-annotated mechanisms of action (MOA) while the MOAs for most of the DSNP and TCM samples remain unknown. Based on the premise that compounds with similar activity profiles tend to share similar targets or MOA, we clustered the library activity profiles to identify overlap with the NCATS Pharmaceutical Collection to predict the MOAs of the DSNP/TCM substances. Overall, we highlight four significant bioactivity profiles (measured by p-values) as examples of this prediction. In addition, to assess broad cytotoxicity, we employed screening against a HepG2 cell line.
To this end, we profiled both collections for potential CAR and/or PXR activity, employing a previously published 1536-well qHTS assay.
PROTOCOL TABLE (as described by Inglese J, Shamu CE and Guy RK. 2007)
SEQUENCE No. (e.g., 1, 2, 3, etc.); PARAMETER (e.g., Cells, Incubation, Reagent, etc.); VALUE; DESCRIPTION.
1; Cells; 5 uL; HepG2 cells, white solid-bottom tissue treated Greiner plate.
2; Incubation; 4 hrs; 37C, 95% humidity, 5% CO2.
3; Compounds; 23 nL; Kalypsis pin tool (Wako USA) equipped with a 1536-well pin head to transfer to the assay plates.
4; Incubation; 24 hrs; 37C, 95% humidity, 5% CO2.
5; Reagent; 1 uL; GF-AFC substrate.
6; Incubation; 30 min; 37C, 95% humidity, 5% CO2.
7; Read 1; Fluorescence; EnVision plate reader excitation 380 nm, emission 510 nm.
8; Reagent; 3 uL; CellTiter-Glo (Promega).
9; Centrifuge; 1000 RPM; 15 seconds.
10; Incubation; 30 min; room temperature.
11; Read 2; Luminescence; ViewLux plate reader.
NOTES (numbers refer to Sequence numbers above)
1. 5 uL of HepG2 cells at 2 x 10^5 cells/mL (1,000 cells/well) were dispensed into a 1536-well white solid-bottom tissue treated plate (Greiner Bio-One) using a Multidrop Combi dispenser (Thermo Scientific). This assay use both GF-AFC substrate and Cell-Titer Glo (CTG), measuring cellular protease activity and ATP content, respectively.
2. Plates were incubated at 37C, 95% humidity, and 5% CO2 for ~4 hours to allow for cell attachment.
3. Compounds were transferred (16 nL) via pintool (Wako Automation), for a final concentration range for most substances of 15.6 nM - 31.3 uM.
4. Plates were incubated for ~24 hours.
5. 1 uL addition of GF-AFC substrate (final concentration 25 uM; MP Biomedicals).
6. Plates were incubated at 37C, 95% humidity, and 5% CO2 for 30 minutes.
7. After incubation, plates were read for fluorescence intensity (Ex/Em = 380 nm/510 nm) on an EnVision detector (PerkinElmer, Shelton, Connecticut).
8. Once the detection for fluorescence was completed, plates were dispensed with 3 uL of CellTiter-Glo (Promega, Madison, WI).
9. Plates were centrifuged for 15 seconds at 1,000 RPM's.
10. Plates were incubated for 30 minutes at room temperature.
11. Plates were then read for luminescence intensity on a ViewLux detector.
Inglese J, Shamu CE and Guy RK, Reporting data from high throughput screening of small molecule libraries, Nature Chemical Biology, 2007, 3(8): 438-441. doi.org/10.1038/nchembio0807-438.

Row | Structure (SMILES) | activity change, negative = cytotoxic
1 | CC/C=C\C/C=C\C/C=C\CCCCCCCC(=O)O | -9.15% (inactive)
2 | C=C1CC[C@H](O)CC1=C/C=C1\CCC[C@]2(C)[C@@H]([C@H](C)/C=C/[C@H](C)C(C)C)CC[C@@H]12 | 4.43% (inactive)
3 | CC(C)=CCC/C(C)=C/C=C/C(C)=C/C=C/C(C)=C/C=C/C=C(C)/C=C/C=C(C)/C=C/C=C(\C)CCC=C(C)C | -3.69% (inactive)
4 | CCCCCCCCCCCC(=O)OCC(O)CO (stereo unspecified) | 8.98% (inactive)
5 | CC1=CCC2CC1C2(C)C (stereo unspecified) | 1.81% (inactive)
6 | COC1=C(OC)C(=O)C(C/C=C(\C)CC/C=C(\C)CC/C=C(\C)CC/C=C(\C)CC/C=C(\C)CC/C=C(\C)CC/C=C(\C)CC/C=C(\C)CC/C=C(\C)CCC=C(C)C)=C(C)C1=O | -0.519% (inactive)
7 | Oc1cccc(O)c1O | 2.43% (inactive)
8 | CC/C=C\C/C=C\C/C=C\C/C=C\C/C=C\C/C=C\CCC(=O)O | -8.17% (inactive)
9 | Oc1ccc(/C=C/c2cc(O)cc(O)c2)cc1 | 0.981% (inactive)
10 | CC(C)=CCC/C(C)=C/CC/C(C)=C/CC/C(C)=C/CC1=C(C)C(=O)c2ccccc2C1=O | -4.17% (inactive)
11 | CC[C@H](CC[C@@H](C)[C@H]1CC[C@H]2[C@@H]3CC=C4C[C@@H](O)CC[C@]4(C)[C@H]3CC[C@]12C)C(C)C | -4.52% (inactive)
12 | Cc1ncc(C[n+]2csc(CCO)c2C)c(N)n1 | -2.41% (inactive)
13 | O=C(O)/C=C/c1ccccc1 | -0.375% [at 46.6 µM] (inactive)
14 | C=C1CC[C@H](O)C/C1=C\C=C1/CCC[C@]2(C)[C@@H]([C@H](C)CCCC(C)C)CC[C@@H]12 | -1.9% (inactive)
15 | CCCCC/C=C\C/C=C\C/C=C\CCCCC(=O)O | -4.42% [at 3.42 µM] (inactive)
16 | CC/C=C\C/C=C\C/C=C\C/C=C\C/C=C\CCCC(=O)O | 1.91% (inactive)
